# Assay outcomes as filed in PubChem.
# Shown are actives, neighbours in structure and some others; about 21% of the full set was active somewhere.
# DT40 TDP1 CPT – qHTS for Inhibitors of human tyrosyl-DNA phosphodiesterase 1 (TDP1): qHTS in cells in presence of CPT; 12% of 420,000 active; Potency, µM (top dose mostly 46.2 µM), for the others: at the highest dose activity change, negative = growth inhibition, most hits filed as inhibitors; chicken DT40 Tdp1-/-;hTDP1 cells + 20 nM CPT, ATP luminescence, 48 h; AID 686979, 2013; note: potency is the fitted concentration of half-maximal effect; nearly all actives have a fitted effect of over 55% in size
#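 Cell growth measured by CellTiter-Glo luminescence after a minimum 48 h, 37 C compound exposure with 20 nM CPT in Tdp1-knockout DT40 cells stably expressing hTDP1, seeded 400/well; qHTS titration format.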
# ELG1 repair inh – qHTS screen for small molecules that inhibit ELG1-dependent DNA repair in human embryonic kidney (HEK293T) cells expressing luciferase-tagged ELG1; HEK293T ELG1-luciferase reporter, luminescence, 16 h; DNA damage induced by 5-fluorouridine; 2.3% of 330,000 active; Potency, µM (top dose mostly 46.1 µM), without a hit: top-dose activity change, negative = inhibition, usual class: inhibitors; note: potency is the fitted concentration of half-maximal effect; nearly all actives have a fitted effect of over 55% in size
#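 5-Fluorouridine DNA damage + compound/DMSO, 2,000 cells/well, 16 h, 37 °C/5% CO2. ONE-Glo, 30 min RT, luminescence. Readout = decrease in reporter signal.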
# IL1B secr inh – qHTS for Inhibitors of Inflammasome Signaling: IL-1-beta AlphaLISA Primary Screen | THP-1 LPS/ATP IL-1B secretion, AlphaLISA, 16 h; hits give low values | activity change, % at 57.5 µM | 4.7% of 360,000 active | AID 743279, 2014; in the data active = activity change below about -50%; inconclusive = mostly about -30% to -49%
#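 Secreted IL-1B measured by AlphaLISA bead assay after 16 h compound exposure of THP-1 cells; compounds (final up to 57.5 uM) added 1 h before LPS (250 ng/mL) and ATP (1.25 mM) stimulation; lower signal means less secretion.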
# DT40 TDP1 no CPT – qHTS for Inhibitors of human tyrosyl-DNA phosphodiesterase 1 (TDP1): qHTS in cells in absence of CPT | DT40 Tdp1-/- hTDP1 cells, no CPT, ATP luminescence, 48 h | Potency, µM (titrated, usually from 46.2 µM), inactives show top-dose activity change, negative = growth inhibition, most hits filed as inhibitors | 15% of 420,000 active | AID 686978, 2013; note: potency is the fitted concentration of half-maximal effect; nearly all actives have a fitted effect of over 55% in size
#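 Compound effects on proliferation are scored in DT40 Tdp1-/-;hTDP1 cells in the absence of CPT. ATP levels (CellTiter-Glo luminescence) are recorded after a ≥48 hr, 37 °C incubation.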
# RORgamma inh – qHTS for inhibitors of ROR gamma transcriptional activity; Potency, µM (doses to about 53.6 µM), for the others: at the highest dose activity change, negative = inhibition, most hits filed as inhibitors; 5.4% of 310,000 active; Nuclear receptor ROR-gamma (Mus musculus), P51450; Drosophila S2 Gal4-RORgamma UAS-luciferase reporter, 20 h; note: potency is the fitted concentration of half-maximal effect; nearly all actives have a fitted effect of over 60% in size
# Target sequence (P51450 whole entry, looked up, the tested form may be a part): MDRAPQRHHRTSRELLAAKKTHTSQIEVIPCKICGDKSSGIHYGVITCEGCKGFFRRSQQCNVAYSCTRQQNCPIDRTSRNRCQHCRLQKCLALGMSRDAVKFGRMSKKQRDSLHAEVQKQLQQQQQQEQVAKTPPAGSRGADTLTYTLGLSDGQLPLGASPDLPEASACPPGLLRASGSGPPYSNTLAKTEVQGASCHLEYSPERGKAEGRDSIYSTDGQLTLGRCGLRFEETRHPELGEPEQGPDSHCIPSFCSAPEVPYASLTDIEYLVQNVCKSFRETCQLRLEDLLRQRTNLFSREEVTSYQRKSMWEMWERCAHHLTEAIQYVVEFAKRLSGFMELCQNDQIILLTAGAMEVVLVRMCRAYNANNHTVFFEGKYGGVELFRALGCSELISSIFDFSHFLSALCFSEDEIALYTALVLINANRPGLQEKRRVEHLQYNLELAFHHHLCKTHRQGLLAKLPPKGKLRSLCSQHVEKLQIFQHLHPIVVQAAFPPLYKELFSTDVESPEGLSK
#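 Stably transfected Drosophila Schneider cells are the test system, with ROR gamma fused to Gal4 and luciferase under UAS control; luminescence is read after 20 hr of 700 uM copper sulfate induction at ambient temperature.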
# Gal4-VP16 FLuc – VP16 counterscreen qHTS for inhibitors of ROR gamma transcriptional activity | 3.5% of 310,000 active | Drosophila S2 Gal4-VP16 UAS-luciferase, luminescence, 20 h | AID 2546, 2010 | Potency, µM (titrated, usually from 53.6 µM), for inactives: at the top dose activity, negative = inhibition, usual class: inhibitors;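 note: Gal4-VP16 expression switched on by copper sulfate through the metallothionein promoter; potency is the fitted concentration of half-maximal effect; nearly all actives have a fitted effect of over 50% in size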
# The depositor's hits bear a star; ? = inconclusive; . = no result given; [ ] = another dose, or the depositor's remark. Unless noted, calls come from the whole dose curve; as a rule, active = well fitted curve in the direction sought with a large enough effect; inconclusive = small, poorly fitted or top-dose-only effect, or another doubt; inactive = no such curve, though single readings can be large; an effect the other way counts as inactive or inconclusive. % is set by controls: 0 for no effect and ±100 for the full control effect.
SMILES,DT40 TDP1 CPT,ELG1 repair inh,IL1B secr inh,DT40 TDP1 no CPT,RORgamma inh,Gal4-VP16 FLuc
COc1cc(NC(=O)Nc2nnc([C@H]3C[C@H](O)[C@@H](CO)O3)s2)cc(OC)c1OC,-3%,.,12,-12%,.,.
COc1ccc(C(C)(O)c2nc(-c3ccncc3)cs2)cc1 (stereo unspecified),5.8µM*,.,61,5.8µM*,.,.
COc1ccc2c(c1)C(c1ccc(C)o1)=NNC(c1ccccc1)=N2,-23%,?,-26,?,-14%,-18%
Cc1ccnc(NC(=O)C2CCCN(c3ncnc4c3nc3n4CCCCC3)C2)c1 (stereo unspecified),-10%,?,24,?,18%,-1%
CCCNC(=S)NC1CC2CCCC(C1)N2Cc1ccc(F)cc1 (stereo unspecified),?,-14%,1,18µM*,?,-2%
COc1ccc(N(C(C)C(=O)N2CCCC2)S(C)(=O)=O)cc1 (stereo unspecified),7%,-10%,19,-6%,-2%,-2%
COc1ccc(N2CCN(Cc3nc4scc(-c5ccccc5)c4c(=O)[nH]3)CC2)cc1,?,?,18,8%,23%,-9%
Cc1cccc(OCCNS(=O)(=O)c2ccc(Cl)cc2)c1,?,4%,0,-3%,.,.
Clc1cc(Cl)cc(Nc2ccccc2CN(C/C=C/c2ccc3c(c2)OCO3)Cc2ccccc2)c1,6%,.,5,-9%,.,.
COc1ccc(N=C2CCS(=O)(=O)c3sccc32)cc1,9.2µM*,19%,-7,?,-10%,4%[10 µM]
N#CC(c1ccccc1)C(CC(=O)c1ccccc1)c1ccccc1 (stereo unspecified),?,.,-6,?,.,.
O=C(Oc1cccc(Nc2ncnc3ccccc23)c1)c1cccnc1,?,9%,36,-10%,0%,-7%
CO[C@]1(NC(=O)[C@H](C(=O)O)c2ccc(O)cc2)C(=O)N2C(C(=O)O)=C(CSc3nnnn3C)CO[C@H]21,.,.,.,.,-2%[2.98 µM],-6%[17 µM]
CC1(C(=O)NS(=O)(=O)c2cccc(C#N)c2)CCN1C(=O)C1(c2ccccc2)CC1 (stereo unspecified),7%,.,19,-5%,.,.
O=C1CC(c2nc(-c3ccccc3)no2)CN1c1ccc2c(c1)OCCO2 (stereo unspecified),-10%,.,.,-12%,.,.
Cc1nnc(SCC(=O)N2c3ccccc3CC2C)s1 (stereo unspecified),-19%,?,2,-6%,3%,-3%
COc1ccc(/C=C/C(=O)c2ccc([N+](=O)[O-])o2)cc1OC,0.58µM*,12µM*,-102*,1.2µM*,.,.
COc1ccc(OC)c(S(=O)(=O)n2cnc3ccccc32)c1,?,?,25,16µM*,12%,1%
Cc1ccnc2c([N+](=O)[O-])cccc12,22µM*,.,.,?,.,.
COc1cc(OC)c(OC)cc1/C=C1/Cc2ccccc2C1=O,-21%,8%,-7,-30%,-1%,-13%
CC(C)(C)[C@H]1COC(=O)[C@@H](NC(=O)OCC2c3ccccc3-c3ccccc32)C/C=C\C[C@@H](CC(=O)N[C@@H](CO)Cc2ccccc2)C(=O)N1,9.2µM*,-15%,-7,6.5µM*,.,.
CC(=O)c1sc(NC(C)c2ccccc2)nc1C (stereo unspecified),9%,12%,29,-15%,12%,8%
Cc1ccc(C(=O)N2CCc3cc(CNC(=O)COc4ccccc4)ccc32)cc1,13µM*,.,.,12µM*,.,.
CCCCC(CC)C(=O)Nc1ncc([N+](=O)[O-])s1 (stereo unspecified),?,18%,-79*,?,0%,-2%
COc1ccc2c(c1OC)C(=O)OC2c1ccc(O)cc1 (stereo unspecified),18µM*,.,.,13µM*,.,.
SMILES,DT40 TDP1 CPT,ELG1 repair inh,IL1B secr inh,DT40 TDP1 no CPT,RORgamma inh,Gal4-VP16 FLuc
CCN(CC)CCN(C(=O)c1cc2c(ccc3ccccc32)oc1=O)c1nc2cc3c(cc2s1)OCCO3,18µM*,?,-61*,21µM*,-127%,?
COc1ccc(/C=N/Nc2cc(N3CCCC3)nc(N3CCCC3)n2)cc1,21µM*,?,-91*,21µM*,13µM*,-5%
CC1Cc2ccccc2N1C(=O)Cn1nnc(-c2ccccc2NC(=O)C2CCC2)n1 (stereo unspecified),?,23µM*,-11,15µM*,-9%,2%
COc1cc(OC)c(NS(=O)(=O)c2c(C(=O)N3CCCCC3)c(C)n(C)c2C)cc1Cl,1%,-1%,-13,1%,11%,-2%
Cc1ccc(C(=O)N/N=C/c2ccc([N+](=O)[O-])s2)cc1,8.2µM*,-23%,-19,7.3µM*,0.71µM*,1.3µM*
COc1ccc(N2CC(NC(=O)COc3ccc4ccccc4c3)CC2=O)cc1OC (stereo unspecified),-27%,.,.,-23%,.,.
CC(C)c1ccc(S(=O)(=O)NCc2ccc3c(c2)OCO3)cc1,14%,6%,-1,-14%,-7%,-4%
Cc1ccc(-c2cc(C(F)(F)F)n3nc(C(=O)NCC45CC6CC(CC(C6)C4)C5)cc3n2)cc1,-15%,.,.,-19%,.,.
CCOc1cc(-c2nc(-c3ccc(Br)cc3)no2)cc(OCC)c1OCC,-9%,.,.,-8%,.,.
CCN1C(=O)CC(N2CCN(c3ccc(C(=O)c4ccncc4)cc3)CC2)C1=O (stereo unspecified),?,15µM*,17,-13%,0%,?
CN(C)c1ccc(/C=C/c2ncnc3ccccc23)cc1,?,.,.,16µM*,.,.
NCCCn1c(C(=O)c2ccc(Cl)cc2)c2ccc([N+](=O)[O-])cc2[n+]1[O-],4.1µM*,-12%,-60*,4.1µM*,.,.
CCOC(=O)c1[nH]c(C)c(CCC(=O)NCc2ccccc2)c1C,-15%,.,.,-19%,.,.
O=S1(=O)CCOCCN1Cc1ccc(Cl)cc1Cl,.,-1%,.,.,-18%,-7%
CCOc1ccccc1C(=O)N(CN1CCCC1=O)c1cccc(Cl)c1,15µM*,-4%,22,9.2µM*,7%,9%
CCc1noc(C)c1C(=O)Nc1nc2ccc(F)cc2s1,7%,?,48,-16%,.,.
